Records with an inconclusive call do not appear. Unmarked numbers belong to inactive results. Calls of active or inactive are those of the source. Calls come from the whole dose curve; as a rule, active = well fitted inhibition curve with a large enough effect; inconclusive = small, poorly fitted or top-dose-only effect; inactive = no such curve, though single readings can be large or run the other way.
The molecules below were run on Zika virus NS2B-NS3 protease (linked construct) (assay: Primary screen NINDS Rhodamine qHTS for Zika virus inhibitors (AID 1347160; note: nearly all actives have a fitted effect of over 55% in size)). Conditions: purified NS2B-NS3 protease, Rhodamine110 substrate fluorescence; series mostly up to 57.1 µM; activity change, negative = inhibition: at the top concentration.
Description: Avindra Nath, Ph.D., National Institute of Neurological Disorders and Stroke (NINDS), Bethesda, MD
Radhakrishnan Padmanabhan, Ph.D., Georgetown University (GU), Washington D.C.
Zika Virus causes congenital defects, including microcephaly and is associated with Guillain-Barre syndrome, eningoencephalitis and myelitis in infected adult. […] Using a target-based approach, we hope to establish a screening paradigm to uncover novel, cell-active NS2B-NS3 protease (Zika Virus) specific inhibitors from NCATS' collection of small molecules using qHTS.
Four assay panel was created to identify potential Zika Virus inhibitors. Namely, (1) GU unlinked NS2B-NS3 AMC tagged protease qHTS, (2) GU unlinked NS2B-NS3 Rhodamine tagged protease qHTS, (3) NINDS linked NS2B-NS3 AMC tagged protease qHTS, (4) NINDS linked NS2B-NS3 Rhodamine tagged protease qHTS. Active compounds were re-acquired and re-screened to confirm inhibition. Inhibitors were further screened against various confirmatory and counterscreens in dose response format.
Early Translation Branch (ETB)
National Center for Advancing Translational Sciences (NCATS), Rockville, MD
National Institute of Health (NIH), Bethesda, Maryland
For the linked assay, Nath lab (NINDS) provided the purified linked NS2B-NS3 protease which is consists of hydrophilic domain of NS2B linked to the NS3 protease domain by a flexible (-[…]-) linker. Control compound aprotinin is obtained from Thermo Scientific (#78432; Waltham, Massachusetts). Rhodamine110 substrate ([N-Cbz]-Nle-Lys-Arg-Arg-Rhod110-Arg-Arg-Lys-Nle-[N-Cbz]) was purchased from either Genscript or Bachem.
1536-well Protease (Rhodamine110 Substrate) Assay:
Briefly, 3 microL of enzyme (25 nM final concentration), in assay buffer (10 mM Tris-HCl pH 8.0 with 0.01% Tween 20) were dispensed into a 1,536-well solid-bottom black plate (Greiner Bio One, Monroe, NC). Twenty-three nL of compounds (final concentration range 7.28 nM to 114 microM) or control Aprotinin (final concentration range 3.47 nM to 114 microM) were transferred via Wako Pin-tool (Wako Automation, Richmond, VA). Samples were incubated (room temperature, protected from light) for 15 minutes followed by a 1 microL Rhodamine110 substrate addition (1.5 microM final concentration). Plates were then immediately read on a ViewLux High-throughput CCD imager (PerkinElmer, Waltham, MA) equipped with FITC fluorescence optics (480(20) nm excitation, 540(25) nm emission), then incubated (room temperature, protected from light) for 15 minutes (~15% conversion). The change in fluorescence intensity over the 15-minute reaction period was normalized against no-inhibitor and no-enzyme controls and the resulting percent inhibition data were fitted to a 4-parameter Hill equation. Aprotinin was used as intraplate control.
% is set by controls: 0 for no effect and ±100 for the full control effect; potency is the fitted concentration of half-maximal effect.

Structure (SMILES)	outcome	activity change, negative = inhibition	Potency
OC1CCC(Nc2nc(-c3ccccc3)nc3[nH]ccc23)CC1 (stereo not given)	inactive	–	–
CN1CC2CN(c3ccc4oc5ccccc5c(=O)c4c3)CC2C1 (stereo not given)	inactive [at 33.1 µM]	–	–
CC1(C)CC[C@]23CO[C@@]4(CCC5[C@@]6(C)CC[C@H](O[C@@H]7OC[C@H](O[C@@H]8O[C@H](CO)[C@@H](O)[C@H](O)[C@H]8O[C@@H]8OC[C@@H](O)[C@H](O)[C@H]8O)[C@H](O)[C@H]7O)[C@@](C)(CO)C6CC[C@@]5(C)[C@]4(C)CC2=O)[C@@H]3C1 (stereo not given in full)	–	5.71% [at 15.1 µM]	–
CNc1cc2[nH]c(=O)n(-c3ccc(NC(=O)NS(=O)(=O)c4ccc(Cl)s4)cc3)c(=O)c2cc1F	inactive	–	–
O=C(Nc1cc(C(F)(F)F)cc(C(F)(F)F)c1)c1cnc(Cl)nc1C(F)(F)F	–	-29.1%	–
COC(=O)C(Cc1ccc(OCCn2c(=O)sc3cc(C(=O)c4ccccc4)ccc32)cc1)C(=O)OC	–	4.53%	–
CC[C@@H](C)[C@@H]1OC2(C=C[C@H]1C)C[C@@H]1C[C@H](C/C=C(\C)[C@H](O[C@H]3C[C@H](OC)[C@H](O[C@H]4C[C@H](OC)[C@H](NC(C)=O)[C@H](C)O4)[C@H](C)O3)[C@H](C)/C=C/C=C3\CO[C@H]4[C@H](O)C(C)=C[C@@H](C(=O)O1)[C@@]34O)O2 (stereo not given in full)	–	-2.97% [at 33.1 µM]	–
NC(=O)C1=CC2C3C=CC2C(OC3=O)O1 (stereo not given)	–	-3.73% [at 112 µM]	–
COc1ccc2nc(-c3cc(OC)c(OC)c(OC)c3)cc(C(=O)NCC(=O)Nc3ccc(C(C)=O)cc3)c2c1	inactive	–	–
C=C1/C(=C/C=C2\CCC[C@]3(C)[C@@H]([C@@H](C)OCCC(O)(CC)CC)CC[C@@H]23)C[C@@H](O)C[C@@H]1O	–	-22.2%	–
COc1ccc(CCc2nc3c(C)c(-c4c(C)noc4C)c(C)cc3n2CCN2CCOCC2)cc1	–	0.847%	–
Cc1nc2cc(C(=O)NCc3ccccn3)nn2c(C)c1Cc1cccc(Cl)c1	–	-6.25%	–
Fc1ccc(-n2cc(CCCCN3CCC4(CC3)OCc3ccccc34)c3ccccc32)cc1	–	236%	–
N[C@@H]1c2cccnc2[C@H](OC(=O)N2CCC(n3c(=O)[nH]c4ncccc43)CC2)CC[C@H]1c1cccc(F)c1F	–	12.8%	–
COc1cc(C2OC(c3ccc(OC)c(OC)c3)C(C)C2C)ccc1O (stereo not given)	–	-4.73% [at 33.1 µM]	–
COc1ccc2nccc(C(=O)CC[C@@H]3CCN(CC#Cc4cc(F)cc(F)c4F)C[C@@H]3C(=O)O)c2c1	inactive	–	–
O=C(NCCCN1CCC2(CC1)OCc1ccccc12)[C@H]1CCCN1Cc1ccccc1	inactive; activator	–	–
COC1CC(O[C@H]2CC[C@]3(C)C4CC[C@]5(C)C(C6=CC(=O)OC6)=CCC56OC46CC[C@@H]3C2)OC(C)C1O[C@@H]1O[C@H](CO[C@@H]2O[C@H](CO)[C@@H](O)[C@H](O)[C@H]2O)[C@@H](O)[C@H](O)[C@H]1O (stereo not given in full)	–	13.3% [at 15.1 µM]	–
Cc1[nH]c(/C=C2\C(=O)Nc3cc(-c4ccccc4)ccc32)c(C)c1CCC(=O)O	–	–	2.24 µM (active)
CC[C@@H](C)Nc1cc(C(=O)NC2CC3CC[C@@H](C2)N3c2ccc(C(=O)C3CC3)cn2)c(C)cc1C(N)=O (stereo not given in full)	–	-16.5%	–

Structure (SMILES)	outcome	activity change, negative = inhibition	Potency
CC[N+]1(C/C2=C/CCCCCC2)CCC(NC(=O)C2c3cc(Cl)ccc3Oc3ccc(Cl)cc32)CC1 (stereo not given)	–	284%	–
C[C@H](Nc1cc2c(-c3ccc4c(c3)OCO4)noc2cn1)c1ccccc1	inactive	–	–
C=C1C(=O)O[C@@H]2C[C@@]3(C)C[C@@H](O)C[C@H](C)C3=C[C@H]12	–	-6.35%	–
CC(=O)OC1CC(C)(C(=O)O)CC2C3=CC(=O)C4C5(C)CCC(OC6OC(C(=O)O)C(O)C(O)C6OC6OC(C(=O)O)C(O)C(O)C6O)C(C)(C)C5CCC4(C)C3(C)CCC12C (stereo not given)	inactive [at 15.1 µM]	–	–
Cc1ccc(O)cc1Nc1ccnc(Nc2cccc(C(N)=O)c2)n1	–	19.3%	–
CCC(C)C(=O)OC1C(C)C2(O)C(C=C(CO)CC3(O)C(=O)C(C)=CC32)C2C(C)(C)C12OC(=O)C(C)C (stereo not given)	–	-5.82% [at 33.1 µM]	–
COc1ccc(C2(N(C)C(=O)c3ccc(NC(=O)c4ccco4)cc3)CCOCC2)cc1	inactive	–	–
CC1OC2OC(=O)C3(C)CC4C5(CO5)C5=CC(=O)OC(C)(C)C5=CC(=O)C4(C)C(C1=O)C23 (stereo not given)	–	–	12.6 µM (active)
CC(C)CCNC(=O)[C@H](CC(C)C)NC(=O)[C@H]1O[C@@H]1C(=O)O	–	65.6%	–
C/C=C(/C)C(=O)O[C@H]1C=C(CO)C(=O)[C@H](OC(=O)/C(C)=C/CO)[C@H]1C(C)C	inactive [at 33.1 µM]	–	–
CCCNCCc1ccc(NS(=O)(=O)c2ccc(OC(F)(F)F)cc2)cc1	inactive; activator	–	–
O=c1[nH]c2ccc(C#CCN3CCC(Cc4ccccc4)CC3)cc2[nH]1	inactive	–	–
CC(C)S(=O)(=O)NC[C@@H]1CC(c2ccc(N3CCCC3)c(F)c2)=NO1	inactive	–	–
CCCCOC(=O)NS(=O)(=O)c1sc(CC(C)C)cc1-c1ccc(Cn2ccnc2)cc1	–	1.35%	–
Fc1ccc(-c2nc(-c3ccccc3F)[nH]c2-c2ccncc2)cc1	–	24.9%	–
C/C=C(\C)C(=O)OC1C(C)C2(O)C(C=C(CO)CC3(O)C(=O)C(C)=CC32)C2C(C)(C)C12OC(=O)C(C)C (stereo not given)	–	-17.8% [at 33.1 µM]	–
C=C1C(=O)OC2CC(C)C(CCC(C)O)=CCC12 (stereo not given)	–	4.83%	–
O=C(NO)c1ccc(CC(=O)N(CCO)c2ccccc2)cc1	–	17.3%	–
C[C@@H](N[C@H]1CCCC[C@@H]1NC(=O)c1ccc(Cl)cc1)c1cccc2ccccc12	–	81.3%	–
C=C1CCCC2(C)CCC(C(C)(C)OC3OC(C)C(O)C(O)C3OC(=O)/C(C)=C\C)CC12 (stereo not given)	inactive [at 33.1 µM]	–	–

From PubChem BioAssay (NCATS)
